From PubChem BioAssay AID720697 (Broad Institute, 2013)
Results with a measured potency or affinity are listed apart. Inconclusive results are not listed. Unmarked numbers belong to inactive results.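 Rule for the calls: active = signal loss with fitted half-maximal concentration at or below twice the top valid tested dose in every test run; inconclusive = runs disagree, flat 30 to 70% signal loss, or poor fit; inactive = all runs flat, opposite direction, or potency beyond limit.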

assay: general mammalian cell viability loss – inhibitor set, cherry-pick, set 2, cytotoxicity control for miR-122 modulator project, dose response (AID 720697); settings: HEK293T viability, CellTiter-Glo luminescence, 48 h; series mostly up to 26 µM; activity change, negative = cytotoxicity: at the top concentration;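 note: 0% = median of neutral control wells and -100% = MG132 positive control wells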

First: COC(=O)c1nn(-c2ccccc2)c(Sc2ccc(Cl)cc2)c1/C=N/O
Second: O=C(Nc1ccccc1N1CCN(C(=O)c2ccc(Cl)cc2)CC1)c1cccnc1
The “activity change, negative = cytotoxicity” value of the first is lower: 48.2% for the first, 85.2% for the second.

Compared with Cc1ccc(S(=O)(=O)Nc2ccc3c(c2)C(=O)N(C)[C@@H]2CC[C@@H](CC(=O)NCCc4ccncc4)O[C@@H]2CO3)cc1, COc1cccc(C(=O)Nc2ccc3c(c2)C(=O)N(C)[C@@H]2CC[C@@H](CC(=O)NCc4ccc(F)cc4)O[C@@H]2CO3)c1 is higher in “activity change, negative = cytotoxicity” value: 45.1% for the first, 71.3% for the second.

First: CC(C)NC(=O)N(C)C[C@H]1Oc2cc(C#C[C@H](C)O)ccc2S(=O)(=O)N([C@@H](C)CO)C[C@H]1C
Second: CCC(=O)N(C)C[C@H]1Oc2cc(C#CC3CCCCC3)ccc2S(=O)(=O)N([C@@H](C)CO)C[C@H]1C
The “activity change, negative = cytotoxicity” value of the first is higher: 70.4% for the first, 12.7% for the second.

Compared with CC(=O)c1cccc(S(=O)(=O)NCC2CCCCC2)c1, CC(=O)N1[C@H](CO)[C@@H](c2ccccc2)[C@H]1CN(C(=O)NC(C)C)C1CCCC1 is higher in “activity change, negative = cytotoxicity” value: -3.45% for the first, 40% for the second.

Compared with C/C=C/c1ccc([C@@H]2[C@H](CO)N(Cc3ccccn3)[C@H]2CNC(=O)CC)cc1, C/C=C/c1ccc([C@@H]2[C@@H](CO)N(C(C)=O)[C@@H]2CN(C)C(=O)c2ccccn2)cc1 is higher in “activity change, negative = cytotoxicity” value: 82.8% for the first, 203% for the second.

Going from C[C@@H]1CN([C@H](C)CO)S(=O)(=O)c2ccc(C3=CCCC3)cc2O[C@@H]1CN(C)C(=O)c1ccc(F)cc1 to C[C@@H]1CN([C@H](C)CO)S(=O)(=O)c2ccc(/C=C/c3ccccc3)cc2O[C@@H]1CN(C)C(=O)c1cccnc1, the “activity change, negative = cytotoxicity” value rises from 24.5% to 72.3%.

Compared with C[C@@H]1CN([C@@H](C)CO)C(=O)c2cccc(NC(=O)Nc3ccc4c(c3)OCO4)c2O[C@@H]1CN(C)Cc1ccc(Oc2ccccc2)cc1, COc1ccccc1C#Cc1cnc2c(c1)C(=O)N([C@H](C)CO)C[C@H](C)[C@@H](CN(C)C(=O)c1ccc3c(c1)OCO3)O2 is lower in “activity change, negative = cytotoxicity” value: 8.06% for the first, -27.6% for the second.

Compared with CN1C(=O)c2cc(NC(=O)Nc3ccccc3F)ccc2OC[C@@H]2O[C@@H](CC(=O)NCc3ccc(-c4ccccc4)cc3)CC[C@H]21, Cc1cc(C(=O)Nc2ccc3c(c2)C(=O)N(C)[C@@H]2CC[C@@H](CC(=O)N[C@H](C)c4ccccc4)O[C@H]2CO3)no1 is lower in “activity change, negative = cytotoxicity” value: 129% for the first, 37.4% for the second.

First: CC(=O)N1[C@H](CN(C)S(=O)(=O)c2ccccc2)[C@H](c2ccccc2)[C@@H]1CO
Second: CCC(=O)N1[C@H](CN(C(C)C)S(C)(=O)=O)[C@H](c2ccccc2)[C@@H]1CO
The “activity change, negative = cytotoxicity” value of the first is higher: 127% for the first, 59.8% for the second.

First: Fc1ccc(CN2CCN(c3ncnc4scc(-c5ccc(F)cc5)c34)CC2)cc1
Second: Cc1ccccc1-c1ccc([C@@H]2[C@H](CO)N3CCCCN(C(=O)Nc4cccc(F)c4)C[C@@H]23)cc1
The “activity change, negative = cytotoxicity” value of the first is lower: 26% for the first, 140% for the second.

Going from CN1C(=O)c2cc(NC(=O)c3cccc(F)c3)ccc2OC[C@@H]2O[C@H](CC(=O)O)CC[C@H]21 to CCC(=O)Nc1ccc2c(c1)C(=O)N(C)[C@@H]1CC[C@H](CC(=O)Nc3cccc(OC)c3)O[C@@H]1CO2, the “activity change, negative = cytotoxicity” value rises from 24.4% to 116%.

Compared with C[C@H]1CN([C@@H](C)CO)C(=O)c2cc(C#CC3CCCC3)cnc2O[C@H]1CN(C)C(=O)Cc1ccccn1, CN1C(=O)c2cc(NC(=O)c3cccs3)ccc2OC[C@H]2O[C@@H](CC(=O)NCCN3CCCCC3)CC[C@H]21 is higher in “activity change, negative = cytotoxicity” value: -5.5% for the first, -3.62% for the second.

Compared with CO[C@H]1CN(C)C(=O)c2ccc(NS(C)(=O)=O)cc2OC[C@H](C)N(C(=O)CN(C)C)C[C@H]1C, CN1CCN(C(=O)C[C@H]2CC[C@@H]3[C@H](COc4ccc(NC(=O)c5cccs5)cc4C(=O)N3C)O2)CC1 is lower in “activity change, negative = cytotoxicity” value: 100% for the first, 39.4% for the second.

Compared with CN1C(=O)c2cc(NC(=O)c3cccc(F)c3)ccc2OC[C@@H]2O[C@@H](CC(=O)O)CC[C@@H]21, CN1C(=O)c2cc(NC(=O)c3cccc(F)c3)ccc2OC[C@H]2O[C@H](CC(=O)N3CCc4ccccc4C3)CC[C@@H]21 is lower in “activity change, negative = cytotoxicity” value: 30.4% [at 23.5 µM] for the first, 7.53% [at 23.5 µM] for the second.

Compared with COc1cccc(NC(=O)C[C@@H]2CC[C@@H]3[C@@H](COc4ccc(NS(=O)(=O)c5cccc(F)c5)cc4C(=O)N3C)O2)c1, CC(C)C(=O)Nc1ccc2c(c1)C(=O)N(C)[C@@H]1CC[C@H](CC(=O)NCC3CC3)O[C@H]1CO2 is lower in “activity change, negative = cytotoxicity” value: 85.1% [at 23.5 µM] for the first, 7.63% [at 23.5 µM] for the second.

Compared with CCC(=O)N(C)C[C@@H]1[C@@H](c2ccccc2)[C@H](CO)N1Cc1cccnc1, CC(=O)N1[C@H](CO)[C@@H](c2ccccc2)[C@H]1CN(CC(C)C)C(=O)c1ccccn1 is lower in “activity change, negative = cytotoxicity” value: 74.1% [at 23.5 µM] for the first, 12.4% [at 23.5 µM] for the second.

For COCCN(C[C@H]1[C@H](c2ccccc2)[C@@H](CO)N1C(=O)C1CCC1)C(C)=O, the “activity change, negative = cytotoxicity” value was 162% [at 23.5 µM].
